# In PubChem BioAssay (EPA / NIEHS):
# Active and inactive are the calls of the source. How the source made its calls: active means hit-call score of the fitted dose curve at least 0.9, where 1 is the maximum; inactive means score below 0.9.
# What was measured:
# Conditions in all cases: mRNA level, 48 h; actives raise or lower the signal
# [1] = read-out: adenosine kinase (ADK) gene, ADK (gene 132); experiment: LTEA_HepaRG_ADK: Life Technologies and Expression Analysis (LTEA) Assay for adenosine kinase (ADK) gene using HepaRG (AID 2283471)
# Outline: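 Read-out is ADK transcript level measured by qRT-PCR and normalised to three housekeeping genes. Cells are human HepaRG, dosed for 48 h at up to 100 uM in 0.5% DMSO. Gain or loss of signal is fitted against DMSO controls.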
# [2] = read-out: Alpha-fetoprotein (AFP) gene, AFP (gene 174); experiment: LTEA_HepaRG_AFP: Life Technologies and Expression Analysis (LTEA) Assay for Alpha-fetoprotein (AFP) gene using HepaRG (AID 2283472)
# Outline: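 Measures AFP mRNA change in HepaRG after 48 h chemical exposure (8 half-log concentrations, highest 100 uM, 0.5% DMSO). Fold change relative to DMSO, fitted in both directions.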
# BCL2L11 (gene 10018) = experiment: LTEA_HepaRG_BCL2L11: Life Technologies and Expression Analysis (LTEA) Assay for Bcl-2 (BCL2L11) gene using HepaRG (AID 2283473)
# Outline: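 HepaRG, 48 h exposure, 8-pt half-log series from 100 uM in 0.5% DMSO, duplicates; qRT-PCR (Fluidigm TaqMan) for BCL2L11, housekeeping-normalized; bidirectional curve fit relative to DMSO baseline.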
# [3] = read-out: Apolipoprotein A-V (APOA5) gene, APOA5 (gene 116519); experiment: LTEA_HepaRG_APOA5: Life Technologies and Expression Analysis (LTEA) Assay for Apolipoprotein A-V (APOA5) gene using HepaRG (AID 2283474)
# Outline: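 HepaRG, 48 h chemical exposure in serum-free induction medium, 8-pt half-log series (top 100 uM), 0.5% DMSO vehicle, duplicates. Readout: APOA5 mRNA by qRT-PCR, housekeeping-normalized; bidirectional fit vs DMSO baseline.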
# [4] = read-out: Apoptosis regulator Bcl-2 (Homo sapiens) (UniProt P10415); experiment: LTEA_HepaRG_BCL2: Life Technologies and Expression Analysis (LTEA) Assay for Bcl-2 gene using HepaRG (AID 2283475)
# Outline: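 Each chemical was tested in duplicate on HepaRG cultures held in serum-free induction medium for 48 h, highest concentration 100 uM with half-log dilutions. Transcript levels came from multiplexed qRT-PCR, normalised to housekeeping genes; activity was scored in either direction relative to DMSO.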
# [5] = read-out: Bcl-2 (BID) gene, BID (gene 637); experiment: LTEA_HepaRG_BID: Life Technologies and Expression Analysis (LTEA) Assay for Bcl-2 (BID) gene using HepaRG (AID 2283476)
# Outline: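 Assay used HepaRG hepatic cells treated 48 h in serum-free medium with half-log dilutions from 100 uM. Endpoint: BID mRNA, qRT-PCR, normalized to ACTB/GAPDH/POLR2A.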
# Caspase-3 (Homo sapiens) = Caspase-3 (Homo sapiens) (UniProt P42574); experiment: LTEA_HepaRG_CASP3: Life Technologies and Expression Analysis (LTEA) Assay for cysteine-aspartic acid protease (CASP3) using HepaRG (AID 2283477)
# Chain of Caspase-3 (Homo sapiens) (P42574 whole entry, looked up): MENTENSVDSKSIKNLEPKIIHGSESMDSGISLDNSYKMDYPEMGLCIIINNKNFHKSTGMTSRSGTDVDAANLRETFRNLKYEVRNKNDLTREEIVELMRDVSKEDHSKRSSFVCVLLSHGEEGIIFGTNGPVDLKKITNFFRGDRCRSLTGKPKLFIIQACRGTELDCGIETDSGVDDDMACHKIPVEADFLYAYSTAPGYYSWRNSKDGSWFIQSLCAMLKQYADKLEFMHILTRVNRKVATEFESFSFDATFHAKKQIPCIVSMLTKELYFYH
# Outline: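 HepaRG, 48 h exposure, 8 conc. (top 100 uM, half-log steps, duplicate), 0.5% DMSO vehicle; qRT-PCR of CASP3 transcript, housekeeping-normalised (ACTB/GAPDH/POLR2A); bidirectional curve fit vs DMSO baseline.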
# [6] = read-out: Cytochrome P450 (CYP24A1), CYP24A1 (gene 1591); experiment: LTEA_HepaRG_CYP24A1: Life Technologies and Expression Analysis (LTEA) Assay for Cytochrome P450 (CYP24A1) using HepaRG (AID 2283478)
# Outline: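 qRT-PCR read-out: CYP24A1 transcript levels normalized to three housekeeping genes, bidirectional curve fits against 0.5% DMSO baseline. Human HepaRG cells treated 48 h with chemicals at eight concentrations from 100 uM in half-log steps.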
# [7] = read-out: Cytochrome P450 (CYP1A2), CYP1A2 (gene 1544); experiment: LTEA_HepaRG_CYP1A2: Life Technologies and Expression Analysis (LTEA) Assay for Cytochrome P450 (CYP1A2) using HepaRG (AID 2283479)
# Outline: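 HepaRG, 48 h exposure, top 100 uM, half-log 8-pt, 0.5% DMSO vehicle, duplicates. Readout: TaqMan qRT-PCR of CYP1A2 mRNA, housekeeping-normalized (ACTB/GAPDH/POLR2A). Gain/loss fit relative to DMSO baseline.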
# [8] = read-out: cysteine-aspartic acid protease (CASP8), CASP8 (gene 841); experiment: LTEA_HepaRG_CASP8: Life Technologies and Expression Analysis (LTEA) Assay for cysteine-aspartic acid protease (CASP8) using HepaRG (AID 2283480)
# Outline: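 Concentration-response in duplicate up to 100 uM (half-log steps, 0.5% DMSO) on differentiated HepaRG cultures for 48 h. Expression change of CASP8 mRNA is determined by TaqMan qRT-PCR with housekeeping-gene normalization.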
# [9] = read-out: Cytochrome P450 (CYP2B6), CYP2B6 (gene 1555); experiment: LTEA_HepaRG_CYP2B6: Life Technologies and Expression Analysis (LTEA) Assay for Cytochrome P450 (CYP2B6) using HepaRG (AID 2283481)
# Outline: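 Read-out is CYP2B6 mRNA by TaqMan qRT-PCR, normalized to three housekeeping genes and fitted bidirectionally against 0.5% DMSO baseline. Human HepaRG cells received test chemicals for 48 h, top concentration 100 uM, half-log dilutions.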
# CYP2C8 (gene 1558) = experiment: LTEA_HepaRG_CYP2C8: Life Technologies and Expression Analysis (LTEA) Assay for CYP2C8 using HepaRG (AID 2283483)
# Outline: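 This is a transcriptional endpoint in HepaRG cultures: 48 h exposure, highest concentration 100 uM. CYP2C8 mRNA is quantified by TaqMan qRT-PCR.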
# CYP2C9 (gene 1559) = experiment: LTEA_HepaRG_CYP2C9: Life Technologies and Expression Analysis (LTEA) Assay for CYP2C9 using HepaRG (AID 2283484)
# Outline: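 Eight-point concentration-response (highest 100 uM, half-log dilutions) in HepaRG cells for 48 h; CYP2C9 expression by qRT-PCR normalized to ACTB, GAPDH, POLR2A. Bidirectional fit, DMSO baseline.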
# CYP2E1 (gene 1571) = experiment: LTEA_HepaRG_CYP2E1: Life Technologies and Expression Analysis (LTEA) Assay for CYP2E1 using HepaRG (AID 2283485)
# Outline: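 Assay uses 48 h exposure of HepaRG hepatic cells, eight concentrations to 100 uM. Expression of CYP2E1 is quantified by TaqMan qRT-PCR with ACTB, GAPDH and POLR2A normalization; curves fitted in both directions relative to vehicle.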
# CYP4A11 (gene 1579) = experiment: LTEA_HepaRG_CYP4A11: Life Technologies and Expression Analysis (LTEA) Assay for CYP4A11 using HepaRG (AID 2283486)
# Outline: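 CYP4A11 transcript levels were quantified by TaqMan qRT-PCR after HepaRG human liver cells were treated for 48 hours with test chemicals (top 100 uM, half-log dilutions, 0.5% DMSO). Gain or loss of signal was fitted relative to DMSO.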
# [10] = read-out: Cytochrome P450 3A4 (Homo sapiens) (UniProt P08684); experiment: LTEA_HepaRG_CYP3A4: Life Technologies and Expression Analysis (LTEA) Assay for CYP3A4 using HepaRG (AID 2283487)
# Outline: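 HepaRG, 48 h exposure, 8-pt CRC from 100 uM (half-log), 0.5% DMSO, duplicates; serum-free induction medium. Readout: CYP3A4 mRNA, qRT-PCR, ACTB/GAPDH/POLR2A normalization. Bidirectional fit vs DMSO.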
# [11] = read-out: DNA damage-inducible transcript 3 (DDIT3), DDIT3 (gene 1649); experiment: LTEA_HepaRG_DDIT3: Life Technologies and Expression Analysis (LTEA) Assay for DNA damage-inducible transcript 3 (DDIT3) using HepaRG (AID 2283488)
# Outline: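 Eight-point concentration-response (100 uM highest, half-log dilutions) in HepaRG, 48 h, duplicate wells. Endpoint: qRT-PCR mRNA, normalized (ACTB, GAPDH, POLR2A), bidirectional fitting with DMSO as baseline.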
# [12] = read-out: Pro-epidermal growth factor (Homo sapiens) (UniProt P01133); experiment: LTEA_HepaRG_EGF: Life Technologies and Expression Analysis (LTEA) Assay for Epidermal growth factor (EGF) using HepaRG (AID 2283489)
# Outline: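 qRT-PCR readout of EGF transcript after 48 h chemical exposure of HepaRG cells; eight concentrations from 100 uM down in half-log steps, duplicate wells, 0.5% DMSO vehicle. Bidirectional curve fitting against DMSO baseline.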
# [13] = read-out: Early growth response protein 1 (EGR1) transcription factor, EGR1 (gene 1958); experiment: LTEA_HepaRG_EGR1: Life Technologies and Expression Analysis (LTEA) Assay for Early growth response protein 1 (EGR1) transcription factor using HepaRG (AID 2283490)
# Outline: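 EGR1 expression change in human HepaRG after 48 h chemical exposure, assessed by housekeeping-normalized qRT-PCR; concentration-response up to 100 uM, fitted in both directions against DMSO controls.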
# [14] = read-out: Cytochrome P450 2C19 (Homo sapiens) (UniProt P33261); experiment: LTEA_HepaRG_CYP2C19: Life Technologies and Expression Analysis (LTEA) Assay for CYP2C19 using HepaRG (AID 2283482)
# Outline: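 HepaRG, 48 h chemical exposure, 8-pt half-log series from 100 uM in 0.5% DMSO, duplicates. Readout: CYP2C19 mRNA by TaqMan qRT-PCR, housekeeping-normalized. Bidirectional fit vs DMSO baseline; phenobarbital 1mM as induction control.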
# Chain of Apoptosis regulator Bcl-2 (Homo sapiens) (P10415 whole entry, looked up): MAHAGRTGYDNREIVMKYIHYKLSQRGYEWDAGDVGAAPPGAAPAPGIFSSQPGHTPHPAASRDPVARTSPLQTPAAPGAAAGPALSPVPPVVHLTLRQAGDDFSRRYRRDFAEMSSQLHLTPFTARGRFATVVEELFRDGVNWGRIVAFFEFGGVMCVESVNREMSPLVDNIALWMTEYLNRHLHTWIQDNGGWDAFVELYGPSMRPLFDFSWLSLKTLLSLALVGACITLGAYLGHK
# Chain of Cytochrome P450 3A4 (Homo sapiens) (P08684 whole entry, looked up): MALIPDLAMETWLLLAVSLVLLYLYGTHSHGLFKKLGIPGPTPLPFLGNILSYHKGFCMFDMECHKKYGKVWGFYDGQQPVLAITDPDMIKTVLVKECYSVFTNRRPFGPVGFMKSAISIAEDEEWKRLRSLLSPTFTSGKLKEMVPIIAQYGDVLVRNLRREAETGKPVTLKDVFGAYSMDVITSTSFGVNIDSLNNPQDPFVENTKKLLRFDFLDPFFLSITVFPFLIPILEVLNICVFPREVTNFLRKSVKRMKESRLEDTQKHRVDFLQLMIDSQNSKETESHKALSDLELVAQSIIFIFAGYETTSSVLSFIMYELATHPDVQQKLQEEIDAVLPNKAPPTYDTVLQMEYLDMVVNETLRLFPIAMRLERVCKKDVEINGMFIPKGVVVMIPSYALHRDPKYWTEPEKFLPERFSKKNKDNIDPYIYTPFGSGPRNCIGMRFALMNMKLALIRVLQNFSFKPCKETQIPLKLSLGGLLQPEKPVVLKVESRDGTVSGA
# Chain of Cytochrome P450 2C19 (Homo sapiens) (P33261 whole entry, looked up): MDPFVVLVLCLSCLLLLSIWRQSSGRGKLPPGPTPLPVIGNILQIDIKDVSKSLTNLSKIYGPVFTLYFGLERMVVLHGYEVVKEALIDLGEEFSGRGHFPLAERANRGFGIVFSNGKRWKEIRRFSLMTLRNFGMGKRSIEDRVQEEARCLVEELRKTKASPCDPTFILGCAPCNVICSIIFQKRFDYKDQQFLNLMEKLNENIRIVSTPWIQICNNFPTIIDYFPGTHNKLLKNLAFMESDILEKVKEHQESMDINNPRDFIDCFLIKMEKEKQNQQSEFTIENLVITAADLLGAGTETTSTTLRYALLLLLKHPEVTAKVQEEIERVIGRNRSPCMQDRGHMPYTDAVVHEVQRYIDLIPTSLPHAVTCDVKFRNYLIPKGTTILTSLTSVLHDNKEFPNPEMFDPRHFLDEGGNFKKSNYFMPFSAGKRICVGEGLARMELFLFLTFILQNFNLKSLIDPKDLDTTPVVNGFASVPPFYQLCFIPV
structure (smiles),measurement,setting,value
CC(C)(C)c1csc(-c2cc3cc(OCc4ccccc4CC(=O)O)ccc3o2)n1,AC50,[1],73.1 µM (active)
same,AC50,[2],23.9 µM (active)
same,AC50,BCL2L11 (gene 10018),18.8 µM (active)
same,AC50,[3],20 µM (active)
same,outcome,[4],inactive
same,AC50,[5],75.7 µM (active)
same,AC50,Caspase-3 (Homo sapiens),77.7 µM (active)
same,outcome,[6],inactive
same,outcome,[7],inactive
same,outcome,[8],inactive
same,AC50,[9],23.3 µM (active)
same,AC50,CYP2C8 (gene 1558),25.5 µM (active)
same,AC50,CYP2C9 (gene 1559),12.5 µM (active)
same,AC50,CYP2E1 (gene 1571),16.8 µM (active)
same,AC50,CYP4A11 (gene 1579),23.2 µM (active)
same,AC50,[10],76.1 µM (active)
same,AC50,[11],22.7 µM (active)
same,outcome,[12],inactive
same,AC50,[13],89.5 µM (active)
O=C(OCCCCCCOC(=O)c1ccccc1)c1ccccc1,outcome,[1],inactive
same,outcome,[2],inactive
same,outcome,BCL2L11 (gene 10018),inactive
same,outcome,[3],inactive
same,outcome,[4],inactive
same,outcome,[5],inactive
same,outcome,Caspase-3 (Homo sapiens),inactive
same,outcome,[6],inactive
same,AC50,[7],12.5 µM (active)
same,outcome,[8],inactive
same,outcome,[9],inactive
same,outcome,CYP2C8 (gene 1558),inactive
same,outcome,CYP2C9 (gene 1559),inactive
same,outcome,CYP2E1 (gene 1571),inactive
same,outcome,CYP4A11 (gene 1579),inactive
same,outcome,[10],inactive
same,outcome,[11],inactive
same,outcome,[12],inactive
same,outcome,[13],inactive
CCCCCc1ccc(N)cc1,outcome,[1],inactive
same,outcome,[2],inactive
same,outcome,BCL2L11 (gene 10018),inactive
same,outcome,[3],inactive
same,outcome,[4],inactive
same,outcome,[5],inactive
same,outcome,Caspase-3 (Homo sapiens),inactive
same,outcome,[6],inactive
same,AC50,[7],30.3 µM (active)
same,outcome,[8],inactive
same,AC50,[9],18.8 µM (active)
same,outcome,[14],inactive
same,AC50,CYP2C8 (gene 1558),18.7 µM (active)
same,outcome,CYP2C9 (gene 1559),inactive
same,outcome,CYP2E1 (gene 1571),inactive
same,outcome,CYP4A11 (gene 1579),inactive
same,outcome,[10],inactive
same,outcome,[11],inactive
same,outcome,[12],inactive
same,outcome,[13],inactive
Oc1ccc2ccccc2c1,outcome,[1],inactive
same,outcome,[2],inactive
same,outcome,BCL2L11 (gene 10018),inactive
same,outcome,[3],inactive
same,outcome,[4],inactive
same,outcome,[5],inactive
same,outcome,Caspase-3 (Homo sapiens),inactive
same,outcome,[6],inactive
same,AC50,[7],78.1 µM (active)
same,outcome,[8],inactive
same,outcome,[9],inactive
same,outcome,CYP2C8 (gene 1558),inactive
same,outcome,CYP2C9 (gene 1559),inactive
same,outcome,CYP2E1 (gene 1571),inactive
same,outcome,CYP4A11 (gene 1579),inactive
same,outcome,[10],inactive
same,outcome,[11],inactive
same,outcome,[12],inactive
same,outcome,[13],inactive
CCCCOC(=O)CC(CC(=O)OCCCC)(OC(C)=O)C(=O)OCCCC,outcome,[1],inactive
same,outcome,[2],inactive
same,outcome,BCL2L11 (gene 10018),inactive
same,outcome,[3],inactive
same,outcome,[4],inactive
same,outcome,[5],inactive
same,outcome,Caspase-3 (Homo sapiens),inactive
same,outcome,[6],inactive
same,outcome,[7],inactive
same,outcome,[8],inactive
same,outcome,[9],inactive
same,outcome,CYP2C8 (gene 1558),inactive
same,outcome,CYP2C9 (gene 1559),inactive
same,outcome,CYP2E1 (gene 1571),inactive
same,outcome,CYP4A11 (gene 1579),inactive
same,outcome,[11],inactive
same,outcome,[12],inactive
same,outcome,[13],inactive
CC1(C)NC(=O)N(c2ccc([N+](=O)[O-])c(C(F)(F)F)c2)C1=O,outcome,[1],inactive
same,AC50,[2],80.5 µM (active)
same,outcome,BCL2L11 (gene 10018),inactive
same,AC50,[3],67.9 µM (active)
same,AC50,[4],78.9 µM (active)
same,outcome,[5],inactive
same,outcome,Caspase-3 (Homo sapiens),inactive
same,outcome,[6],inactive
same,AC50,[7],85.5 µM (active)
same,outcome,[8],inactive
same,AC50,[9],81.4 µM (active)
same,AC50,[14],12.4 µM (active)
same,AC50,CYP2C8 (gene 1558),85.5 µM (active)
same,AC50,CYP2C9 (gene 1559),83.6 µM (active)
same,AC50,CYP2E1 (gene 1571),63.2 µM (active)
same,AC50,CYP4A11 (gene 1579),69.3 µM (active)
same,AC50,[11],75.7 µM (active)
same,outcome,[12],inactive
same,outcome,[13],inactive
